From PubChem
Efflux pump mplx = inhibitors of Candida efflux pumps in yeast, primary screen, S. cerevisiae, Nile Red, multiplex | S. cerevisiae Candida pump triplex | inhibition, % at 10 µM | 330,000 compounds, 0.44% hits | AID 485275, 2010;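 active = plate passing quality check with inhibition over a set limit, or well fluorescence over plate mean plus 4 SD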;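 also: Nile Red retained in pooled yeast measured as flow cytometry median fluorescence; higher means more Nile Red kept so more efflux inhibition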
RPL19A TOR yeast = RPL19A-GFP expression modulators in yeast, primary screen, cell-based, S. cerevisiae, multiplex flow cytometry, MLPCN. percent response vs DMSO, % at 10 µM. S. cerevisiae RPL19A-GFP strain, 3 h; stronger effect = lower value. AID 2025, 2009. 330,000 compounds, 0.3% hits;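 active = percent response vs DMSO below 50%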;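 also: median channel GFP fluorescence of the barcoded RPL19A-GFP strain; lower means less RPL19A-GFP as with rapamycin TOR inhibition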
CIT2-GFP yeast = modulators of CIT2-GFP expression in yeast, primary screen, S. cerevisiae, GFP fusion, multiplex flow cytometry, MLPCN library. 320,000 compounds, 0.065% hits. S. cerevisiae CIT2-GFP strain, 3 h; 100 means same as DMSO wells. GFP response vs DMSO, % at 10 µM;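 active = GFP response relative to DMSO above a set limit, near the screen mean plus 3 SD, cut at about 150% in these data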;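 also: ratio of well median GFP fluorescence to mean of DMSO wells on the plate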
MEP2 TOR yeast = modulators of MEP2-GFP levels in yeast, primary screen, S. cerevisiae, multiplex flow cytometry, MLPCN library. S. cerevisiae MEP2-GFP strain, 3 h; 100% = DMSO control level. GFP response vs DMSO, % at 10 µM. 330,000 compounds, 0.51% hits;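 active = GFP response versus DMSO above a set limit, roughly screen mean plus 3 SD, cut at about 180% in these data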;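 also: median GFP fluorescence of the barcode-gated MEP2-GFP cells per well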
AGP1-GFP MLPCN = modulators of AGP1-GFP expression in yeast TOR pathway, primary screen, cell-based, multiplex flow cytometry, S. cerevisiae, MLPCN library; 3 h; GFP as percent of DMSO wells; GFP response vs DMSO, % at 10 µM; 320,000 compounds, 0.02% hits; AID 2066, 2009;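 active = GFP response relative to DMSO above a set limit, near screen average plus 3 SD, cut at about 150% in these data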;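 also: median GFP channel fluorescence of the gated AGP1 strain per well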
LAP4-GFP MLPCN = modulators of LAP4-GFP expression in yeast, primary screen, S. cerevisiae, multiplex flow cytometry, MLPCN library; 3 h; median GFP as percent of DMSO wells; GFP response vs DMSO, % at 10 µM; AID 2023, 2009; 320,000 compounds, 0.34% hits;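 active = GFP response vs DMSO above a set limit, about the screen mean plus 3 SD, cut at about 150% in these data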
Yeast cmpd fluor = flagged as fluorescent in efflux inhibitor counter-screen. shares compounds with Efflux pump mplx. S. cerevisiae AD/pABC3, compound fluorescence, flow cytometry. fluorescence ratio to DMSO, % at 10 µM. 1,700 compounds, 4% hits. AID 588517;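 active = fluorescence ratio to DMSO above its plate's cutoff, the plate mean ratio plus 5 SD, cut at about 210% in these data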;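 also: unstained yeast with no Nile Red so the signal is compound autofluorescence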
Mdr1 pump inh = inhibitors of Candida albicans Mdr1 efflux, confirmation, flow cytometry, singleplex, Cherry Pick1 set; shares compounds with Efflux pump mplx; S. cerevisiae AD/CaMDR1, Nile Red efflux; inhibition, % at 10 µM; 1,700 compounds, 1% hits; AID 588518, 2011; in the data active = inhibition above about 26%;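 also: higher means more Nile Red retained so more efflux inhibition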
Cdr2 pump inh = inhibitors of Candida albicans Cdr2 efflux pump, confirmation, S. cerevisiae AD/CaCDR2, flow cytometry, cherry pick 1, singleplex. Nile Red retention. Nile Red retention ratio vs DMSO, % at 10 µM. 1,700 compounds, 4% hits. shares compounds with Efflux pump mplx. AID 588520, 2011; in the data active = Nile Red retention ratio vs DMSO above about 190%;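 also: higher ratio means more blocking of Cdr2 efflux of the dye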
CaCdr1 efflux inh = inhibitors of Candida albicans Cdr1 efflux pump, confirmation, S. cerevisiae AD/CaCDR1, flow cytometry, cherry pick 1, singleplex. shares compounds with Efflux pump mplx. Nile Red efflux. inhibition, % at 10 µM. 1,700 compounds, 1% hits;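 active = inhibition above the screen-wide mean plus twice its standard deviation, cut at about 32% in these data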
Large screens that a line does not name were inactive (follow-up assays come after a bar, where shown). Shown are actives, neighbours in structure and some others; about 1.3% of the full set was active somewhere.

CC(C)NC(=O)N(C)C[C@H]1Oc2c(NC(=O)Nc3ccc4c(c3)OCO4)cccc2C(=O)N([C@H](C)CO)C[C@@H]1C	none | Yeast cmpd fluor inactive | Mdr1 pump inh inactive | Cdr2 pump inh inactive | CaCdr1 efflux inh inactive
O=C1/C(=C/c2ccco2)Oc2c1ccc(O)c2CN1CCCCC1	Efflux pump mplx 3.1 | Yeast cmpd fluor inactive | Mdr1 pump inh inactive | Cdr2 pump inh inactive | CaCdr1 efflux inh inactive
COc1cc(C2/C(=C(\O)c3ccc4c(c3)CC(C)O4)C(=O)C(=O)N2CCCn2ccnc2)cc(OC)c1OC (stereo not given)	none
O=C(O)CCCN1C(=O)/C(=C/c2ccc(-c3nc4ccccc4s3)o2)SC1=S	none | Yeast cmpd fluor 219.8 | Mdr1 pump inh inactive | Cdr2 pump inh active | CaCdr1 efflux inh inactive
COc1ccc(CN2C(=O)C(C)Nc3ncnc(N4CCN(c5ccccc5)CC4)c32)cc1 (stereo not given)	none | Yeast cmpd fluor inactive | Mdr1 pump inh inactive | Cdr2 pump inh inactive | CaCdr1 efflux inh inactive
N#Cc1cc([N+](=O)[O-])ccc1NCCc1ccccn1	Efflux pump mplx 3.5 | Yeast cmpd fluor inactive | Mdr1 pump inh inactive | Cdr2 pump inh inactive | CaCdr1 efflux inh inactive
COc1ccc(S(=O)(=O)N2CCCC(C(=O)NCCc3ccccc3)C2)cc1 (stereo not given)	none
CCCOc1ccc(-c2nc(N3CCN(C)CC3)c3ccccc3n2)cc1	Efflux pump mplx 1.0 | Yeast cmpd fluor inactive | Mdr1 pump inh inactive | Cdr2 pump inh inactive | CaCdr1 efflux inh inactive
C[C@H](CO)N1C[C@H](C)[C@@H](CN(C)C(=O)Nc2ccc3c(c2)OCO3)Oc2c(NC(=O)Nc3ccccc3)cccc2C1=O	none
CCNC(=O)c1ccc(C23CC4CC(CC(C4)C2)C3)o1	none
CCOc1ccc2nc(NC(=O)CCn3cccc3)sc2c1	Efflux pump mplx 1.0 | Yeast cmpd fluor inactive | Mdr1 pump inh inactive | Cdr2 pump inh inactive | CaCdr1 efflux inh inactive
COc1ccc(C(=O)NC23CC4CC(CC(C4)C2)C3)cc1	none
Cc1ccc(CN2C(=O)[C@@H]3Cc4c([nH]c5ccccc45)C(C)(C)N3C2=O)cc1	none
Cc1nn(-c2ccc([N+](=O)[O-])cc2)c2c1C(c1cccc(Br)c1)N1C(=N2)C(=O)Nc2ccccc21 (stereo not given)	none | Yeast cmpd fluor inactive | Mdr1 pump inh inactive | Cdr2 pump inh inactive | CaCdr1 efflux inh inactive
CCn1c(C(=O)N2CCCC(C(=O)NCCc3ccc(C)cc3)C2)cc2sccc21 (stereo not given)	Efflux pump mplx 1.0 | Yeast cmpd fluor inactive | Mdr1 pump inh inactive | Cdr2 pump inh inactive | CaCdr1 efflux inh inactive
O=c1c2ccccc2[nH]c(=S)n1CCN1CCc2ccccc2C1	Efflux pump mplx 0.8 | Yeast cmpd fluor inactive | Mdr1 pump inh inactive | Cdr2 pump inh inactive | CaCdr1 efflux inh inactive
O=C(CCCOc1ccc(Cl)cc1)NC1CCCCC1	none
CCOC(=O)C1=C(O)c2ccccc2C(=O)/C1=C\c1ccc(CC)cc1	none
COc1cccc(C(C(=O)NC(C)(C)C)N(C(=O)CCC(=O)Nc2cc(C)on2)C(C)C)c1OC (stereo not given)	none (no result: CIT2-GFP yeast) | Yeast cmpd fluor inactive | Mdr1 pump inh inactive | Cdr2 pump inh inactive | CaCdr1 efflux inh inactive
CC(CCc1ccccc1)NS(=O)(=O)c1ccccc1F (stereo not given)	none
CCC1Nc2ncnc(N3CCN(c4ccccn4)CC3)c2N(Cc2ccc(Br)cc2)C1=O (stereo not given)	none | Yeast cmpd fluor inactive | Mdr1 pump inh inactive | Cdr2 pump inh inactive | CaCdr1 efflux inh inactive
Cc1ccc2nc(SCC(=O)N3c4ccccc4CC3C)c(C)cc2c1 (stereo not given)	Efflux pump mplx 112 | Yeast cmpd fluor inactive | Mdr1 pump inh inactive | Cdr2 pump inh inactive | CaCdr1 efflux inh inactive
CC1(c2ccc(OC(F)F)cc2)NC(=O)N(CC(=O)NCCC2=CCCCC2)C1=O (stereo not given)	none
CCOC(=O)C1(C)NC(c2cccs2)C2C(=O)N(c3ccc(OC)cc3)C(=O)C21 (stereo not given)	none
CC1(C)CC(=O)C(C(C2=C(O)CC(C)(C)CC2=O)c2cccc(O)c2)C(=O)C1 (stereo not given)	none
COC(=O)c1ccc(CSc2nnc3c(n2)[nH]c2ccccc23)cc1	Efflux pump mplx 0.5 | Yeast cmpd fluor inactive | Mdr1 pump inh inactive | Cdr2 pump inh inactive | CaCdr1 efflux inh inactive
Fc1ccc(-c2csc3ncnc(N4CCN(Cc5ccccc5)CC4)c23)cc1	none
CCn1ncc(/C=C/C(=O)c2ccccc2)c1C	Efflux pump mplx 11.1 | Yeast cmpd fluor inactive | Mdr1 pump inh inactive | Cdr2 pump inh inactive | CaCdr1 efflux inh inactive
N#C/C(=C\c1cc2c(cc1Br)OCO2)c1ccc(C(=O)O)cc1	none
COc1ccc(-n2c(Cc3cccn3C)nnc2SCC(=O)Nc2cccc(F)c2)cc1	none | Yeast cmpd fluor inactive | Mdr1 pump inh inactive | Cdr2 pump inh inactive | CaCdr1 efflux inh inactive
CCc1cc2c(-c3ccccc3)cc(=O)oc2c(CN2CCOCC2)c1O	Efflux pump mplx 0.8 | Yeast cmpd fluor inactive | Mdr1 pump inh inactive | Cdr2 pump inh inactive | CaCdr1 efflux inh inactive
O=[N+]([O-])c1cnc2ccccc2c1	none
Cc1ccc(NC(=O)c2ccc(NCCc3ccccc3)c([N+](=O)[O-])c2)cc1F	none
COc1ccccc1NC(=O)CSc1nn2c(=O)c(C)nnc2s1	none
O=S1(=O)C=C(SCc2ccc(F)cc2)Nc2ccccc21	none
CCOC(=O)c1ccc(COC(=O)c2ccc3c(c2)-c2ccccc2C3=O)cc1	none
